# Bioassay records deposited in PubChem by National Center for Advancing Translational Sciences (NCATS).
# PI4K2A block: qHTS for small molecular inhibitors of PI4K2A | purified PI4K2A, ADP-Glo luminescence, 1 h; active compounds read low | 420,000 tested, 0.13% active | Phosphatidylinositol 4-kinase type 2-alpha (Homo sapiens), Q9BTU6 | activity change, negative = inhibition, % at 76.9 µM; in the data active = activity change below about -50%; inconclusive = mostly about -30% to -49%
#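 In this quantitative HTS, ADP production by PI4K2A was quantified luminescently after 1 h at ambient temperature; 100 microM adenosine served as plate-quality control.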
# LDHA block: qHTS assay for inhibitors of human lactate dehydrogenase; purified LDHA, NADH/diaphorase-resazurin fluorescence; active compounds read low; activity change, % (values are at about 110 or 230 µM); 480,000 tested, 0.15% active; AID 1347041, 2019; in the data active = activity change below about -30%; inconclusive = mostly about -25% to -30%
#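 Human LDH5 at 2 nM final in Tris HCl pH 7.4 with 0.06 mM NADH and 0.2 mM pyruvate, reacted 5 minutes at room temperature. Remaining NADH coupled via diaphorase/resazurin; resorufin fluorescence read at 0 and 20 minutes, normalized to enzyme-free and DMSO wells.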
# RGS4 inhibitor: Inhibitors of Regulator of G Protein Signaling (RGS) 4: qHTS | AID 504845, 2011 | Regulator of G-protein signaling 4 (Homo sapiens), P49798 | 390,000 tested, 0.039% active | Transcreener GDP fluorescence polarization, RGS4-accelerated GTP hydrolysis | Potency, µM (titrated, usually from 114 µM), most hits filed as inhibitors; active = well fitted inhibition curve with a large enough effect; inconclusive = small, poorly fitted or top-dose-only effect; inactive = no such curve, though single readings can be large or run the other way; also: nearly all actives have a fitted effect of over 75% in size
# Target sequence (P49798 whole entry, looked up): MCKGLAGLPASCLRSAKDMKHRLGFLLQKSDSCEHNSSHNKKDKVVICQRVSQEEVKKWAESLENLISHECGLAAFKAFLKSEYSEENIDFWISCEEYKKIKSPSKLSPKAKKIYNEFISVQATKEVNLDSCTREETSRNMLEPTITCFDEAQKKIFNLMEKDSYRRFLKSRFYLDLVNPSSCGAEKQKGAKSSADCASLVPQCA
#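 MLSMR compounds (23 nl, pin-transferred) preincubated 10 min at room temperature with a 500nM (2x) first reagent, then RGS4 at 900nM (2x) plus Transcreener GDP mix added; fluorescence polarization (620/688 nm) read before and after 90 min at 30 °C.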
# D3 antag: qHTS of D3 Dopamine Receptor Antagonist: qHTS. max response, negative = inhibition, %. 360,000 tested, 2.5% active. AID 652054, 2013. D3R cells, DiscoveRx beta-arrestin luminescence, antagonist mode; active compounds read low; in the data active = max response below about -50%; inconclusive = no clear call, values can overlap the other calls
# Target sequence (P35462 whole entry, looked up): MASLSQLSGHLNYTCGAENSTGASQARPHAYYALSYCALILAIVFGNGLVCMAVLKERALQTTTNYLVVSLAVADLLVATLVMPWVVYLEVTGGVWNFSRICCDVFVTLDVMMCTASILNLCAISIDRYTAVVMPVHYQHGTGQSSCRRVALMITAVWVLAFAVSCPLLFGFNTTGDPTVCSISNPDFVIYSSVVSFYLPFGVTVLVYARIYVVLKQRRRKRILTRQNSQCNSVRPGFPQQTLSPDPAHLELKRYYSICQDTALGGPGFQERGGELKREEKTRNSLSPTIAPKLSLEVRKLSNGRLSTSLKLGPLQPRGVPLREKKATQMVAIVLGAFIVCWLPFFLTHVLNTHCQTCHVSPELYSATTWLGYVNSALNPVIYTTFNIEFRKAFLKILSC
#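 Cells expressing the human receptor were seeded at 1500 cells/well, incubated overnight at 37 degrees C in 5% CO2, then exposed to library compounds with dopamine controls for 90 minutes at 37 degrees C before luminescent detection.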
# D3 ag: qHTS of D3 Dopamine Receptor Agonist: qHTS; 410,000 tested, 0.58% active; D(3) dopamine receptor (Homo sapiens), P35462; max activation, %; D3R DiscoveRx beta-arrestin cells, luminescence, 90 min; in the data active = max activation above about 30%
#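 Agonist-mode cell screen: cells plated at 1500/well and incubated overnight at 37 °C, then exposed to library compounds for 90 min at 37 °C. Detection reagent was added for 30–60 min at room temperature, and luminescence was read.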
# Akt phos inh: HTS Assay for Inhibitors of Akt Phophorylation: Primary Screen. Neuro2A IGF-stimulated pAkt S473 HTRF, 20 min; active compounds read low. activity change, % for hits at 50 µM. 360,000 tested, 0.32% active; in the data active = activity change below about -80%; inconclusive = mostly about -51% to -80%
#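 Single-point screen (50 µM final compound) in Neuro2A cells stimulated 20 min with 6 nM IGF at 37 deg C. After lysis, Ser473-phosphorylated Akt read by HTRF (ex 330 nm, em 615/665 nm) as the 665/615 ratio.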
# Hits are given with their value; n = inactive; u = inconclusive; x = no result shown; [ ] = dose if it differs, or a comment. An excerpt weighted towards active compounds, which were near 2.8% of everything screened.
SMILES,PI4K2A block,LDHA block,RGS4 inhibitor,D3 antag,D3 ag,Akt phos inh
O=C(CC(=O)Nc1ccccc1[N+](=O)[O-])Nc1ccccc1[N+](=O)[O-],n,n,n,-64,n,n
COC(=O)c1[nH]c(C)c(/C(O)=C2\C(=O)C(=O)N(CCCn3ccnc3)C2c2ccc(Cl)cc2)c1C (configuration not stated),x,n,x,x,x,x
COc1ccc(Br)cc1/C=N/NC(=O)CNC(=O)/C=C/c1ccccc1,n,n,n,-67.1,n,n
Cc1[nH]nc2c1C(=O)CC(C)(C)C2,n,n,n,n,n,-110%
CNc1oc(-c2ccccc2)nc1S(=O)(=O)c1ccccc1,x,n,x,x,x,x
N#Cc1nc(-c2ccccc2)oc1NCC(c1cccs1)N1CCOCC1 (configuration not stated),x,n,x,x,x,x
c1ccc(-c2csc(CN3CCCCC3)n2)cc1,n,n,n,-50.4,n,n
CC(CCc1ccc(O)cc1)NC1C2CC3CC(C2)CC1C3 (configuration not stated),n,n,n,-56,n,n
OC1(c2ccc(Cl)cc2)CCN(Cc2cn[nH]c2-c2ccc(F)cc2)CC1,n,n,n,-97.6,n,n
CCCCOCCCNC(=O)CCC(=O)NC1CCCC(C)C1C (configuration not stated),x,n,x,x,x,x
O=C(O)c1ccc(S(=O)(=O)c2ccc3c(c2)C(=O)N(NC(=O)c2ccccc2)C3=O)cc1,n,n,n,n,n,n
Cc1ccc(C(=O)NC2CC3CCC(C2)N3Cc2ccco2)cc1 (configuration not stated),n,n,n,n,n,n
CCCCn1c(SCC(=O)Nc2ccc(OCC)cc2)nc2ccsc2c1=O,n,n,n,x,n,x
Cc1ccc(C)c(N2CCN(C(=O)CCc3nc(-c4ccccc4Cl)no3)CC2)c1,n,n,n,n,50.0,n
CC(C)Cn1c(/C=N/Nc2nc3ccccc3[nH]2)nc2ccccc21,n,n,n,-71,n,n
CCOc1ccc(OCc2ccc(C(=O)N/N=C(\C)c3ccccn3)cc2)cc1,n,n,n,-81,n,n
COc1ccccc1C(=O)NCc1ccccc1,n,n,n,n,n,-106.1%
CN(C)c1ccc(/C=C/c2ccc3c4ccccc4ccc3[n+]2-c2ccccc2)cc1,-54.1,n,u,n,n,n
O=[N+]([O-])c1c(Nc2cccc(O)c2)cc(Cl)c2nonc12,n,n,n,-131,n,n
OCCC1CN(Cc2ccc(F)cc2)CCN1CCc1ccccc1 (configuration not stated),n,n,n,n,n,n
Cc1ccccc1C(=O)n1nc(NCc2cccs2)nc1NCc1cccs1,x,n,x,x,x,x
COc1ccc(/C=C2\Oc3cc(OS(=O)(=O)c4ccccc4)ccc3C2=O)c(OC)c1OC,x,n,x,x,x,x
Cc1cc(C)n2cc(CSc3ncccc3C(=O)O)nc2n1,n,n,n,n,n,-111.4%
CC1=C(C(=O)Nc2ccccc2)C(c2cccs2)n2nc(-c3ccccc3)nc2N1 (configuration not stated),x,n,x,x,x,x
COc1ccc2c(c1OC)C(=O)OC2CC(=O)c1ccc(O)cc1 (configuration not stated),n,n,n,n,n,n
SMILES,PI4K2A block,LDHA block,RGS4 inhibitor,D3 antag,D3 ag,Akt phos inh
CSc1ccc2c(c1)N(CCC1CCCCN1C)c1ccccc1S2 (configuration not stated),n,n,n,-89,n,n
COc1ccc(CCN2C(=O)C3C4C=CC(C5CC45)C3C2=O)cc1OC (configuration not stated),n,n,n,n,n,n
O=C(CCc1ncc(-c2ccccc2)o1)Nc1ccc(O)c2ccccc12,x,n,x,x,x,x
COc1ccccc1/C=C/C=N/n1c(-c2ccc(F)cc2)n[nH]c1=S,n,n,n,n,n,n
COC(=O)C(C)Sc1nnc(Nc2ccccc2F)s1 (configuration not stated),x,n,x,x,x,x
Cc1ccn2c(CNCCCn3cccn3)c(C(=O)N3CCCCCC3)nc2c1,n,n,n,-58,n,n
c1ccc(CCc2nnc3sc(-c4cc5ccccc5[nH]4)nn23)cc1,x,n,x,x,x,x
Cc1ccc(NS(=O)(=O)c2ccc(C(=O)NC3CCN(Cc4ccccc4)CC3)cc2)cc1,n,n,n,-68.4,n,n
C/C(=N\NC(=O)C1CCCN(S(=O)(=O)c2ccccc2)C1)c1ccccn1 (configuration not stated),n,n,n,-90,n,n
Cc1cccc(OCCCC(=O)NNC(=O)CCN2CCN(c3ccccc3)CC2)c1,n,n,n,n,n,n
COCCNC(=O)c1c(C)cc(C)cc1C,n,n,n,-77,n,n
CCCOc1ccc(-c2[nH]nc3c2C(c2cc(OC)c(OC)c(OC)c2)C(C#N)=C(N)O3)cc1 (configuration not stated),x,n,x,x,x,x
CC1CCN(CCCCOc2ccccc2-c2ccccc2)CC1,n,n,n,-99,n,n
Cc1cc(CS(=O)(=O)Cc2ccc(F)cc2Cl)no1,x,n,x,x,x,x
O=C(NC(c1ccccc1)c1cnccn1)C1CCN(Cc2ccc(Cl)c(Cl)c2)CC1 (configuration not stated),n,n,x,u,n,n
CCc1cccc(C)c1NC(=O)C(C)n1c2ccccc2c2nc(=O)cc(C)n21 (configuration not stated),x,n,x,x,x,x
C=CCOc1nc2c(c(=O)n(C)c(=O)n2C)n1Cc1cccc(Br)c1,x,n,x,x,x,x
Cc1cc(C(=O)CSc2nncs2)c(C)n1-c1c(C)n(C)n(-c2ccccc2)c1=O,n,n,n,-95,n,n
CCN1C(=O)c2ccccc2S(=O)c2ccc(C(=O)NCc3ccc(C)cc3)cc21 (configuration not stated),n,n,n,x,n,x
COCCNCCOc1ccccc1-c1ccccc1,n,n,n,-82.6,n,n
O=C(NC(C1CC1)C1CC1)c1cc2ccccc2oc1=O,x,n,x,x,x,x
CC(C)c1ccc(CC(C)C2C3=C(CCCC3=O)OC3=C2C(=O)CCC3)cc1 (configuration not stated),n,n,n,n,n,n
CC1CCCN(CCCOc2ccccc2-c2ccccc2)C1 (configuration not stated),n,n,n,-67,n,n
COc1ccc(CN2CCN(c3ccc(F)cc3)CC2)c(OC)c1OC,n,n,n,n,n,n
CC1CCC/C(=C\c2ccc(O)cc2)C1=O (configuration not stated),n,n,n,n,n,n
CCOC(=O)C(O)(c1ccc(N(C)C(=O)Nc2ccc(Cl)c(Cl)c2)cc1)C(F)(F)F (configuration not stated),x,n,x,x,x,x
CCOc1ccc(NS(=O)(=O)c2ccc(C(=O)NCC(c3ccco3)N(C)C)cc2)cc1 (configuration not stated),n,n,n,n,n,n
O=C(NC1CCN(Cc2ccccc2)CC1)c1cccc(S(=O)(=O)Nc2ccc(SC(F)F)cc2)c1,n,n,n,-100.7,n,n
COc1ccccc1-c1cc(C(F)(F)F)nc(S(=O)(=O)CCCC(=O)Nc2cccnc2Cl)n1,n,n,n,-51.6,n,n
COc1ccc(C2CC(c3ccc(Br)cc3)=NN2C(=O)CCC(=O)O)cc1OC (configuration not stated),n,n,n,n,n,n
